For 14 molecules, inhibition results are on record in PubChem BioAssay.

Each structure is given as a SMILES string. Several values for one entry are separate records, joined by “and”; a condition that tells them apart may be missing. Equal values may be shown once. A number with no mark means an inactive call. Activity calls are given as the source filed them.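 The calls were made as follows, unless noted: active = mean inhibition over 43.08%, the solvent-only control mean plus 3 SD; inactive = the rest.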

For assay [1], the target named is Nuclear receptor coactivator 3 (Homo sapiens) (UniProt Q9Y6Q9). In words: NCOA3 GAL4-fusion reporter inhibition – cell-based, luminescence, quadruplicate, confirmation (AID 588792).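 Also: 0% = DMSO treated cells and 100% = gossypol at 36 µM.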 The following applies: HEK293 GAL4-SRC3 luciferase reporter, at 3.6 µM, hits give high values.
Chain of Nuclear receptor coactivator 3 (Homo sapiens) (Q9Y6Q9 whole entry, looked up, the tested form may be a part): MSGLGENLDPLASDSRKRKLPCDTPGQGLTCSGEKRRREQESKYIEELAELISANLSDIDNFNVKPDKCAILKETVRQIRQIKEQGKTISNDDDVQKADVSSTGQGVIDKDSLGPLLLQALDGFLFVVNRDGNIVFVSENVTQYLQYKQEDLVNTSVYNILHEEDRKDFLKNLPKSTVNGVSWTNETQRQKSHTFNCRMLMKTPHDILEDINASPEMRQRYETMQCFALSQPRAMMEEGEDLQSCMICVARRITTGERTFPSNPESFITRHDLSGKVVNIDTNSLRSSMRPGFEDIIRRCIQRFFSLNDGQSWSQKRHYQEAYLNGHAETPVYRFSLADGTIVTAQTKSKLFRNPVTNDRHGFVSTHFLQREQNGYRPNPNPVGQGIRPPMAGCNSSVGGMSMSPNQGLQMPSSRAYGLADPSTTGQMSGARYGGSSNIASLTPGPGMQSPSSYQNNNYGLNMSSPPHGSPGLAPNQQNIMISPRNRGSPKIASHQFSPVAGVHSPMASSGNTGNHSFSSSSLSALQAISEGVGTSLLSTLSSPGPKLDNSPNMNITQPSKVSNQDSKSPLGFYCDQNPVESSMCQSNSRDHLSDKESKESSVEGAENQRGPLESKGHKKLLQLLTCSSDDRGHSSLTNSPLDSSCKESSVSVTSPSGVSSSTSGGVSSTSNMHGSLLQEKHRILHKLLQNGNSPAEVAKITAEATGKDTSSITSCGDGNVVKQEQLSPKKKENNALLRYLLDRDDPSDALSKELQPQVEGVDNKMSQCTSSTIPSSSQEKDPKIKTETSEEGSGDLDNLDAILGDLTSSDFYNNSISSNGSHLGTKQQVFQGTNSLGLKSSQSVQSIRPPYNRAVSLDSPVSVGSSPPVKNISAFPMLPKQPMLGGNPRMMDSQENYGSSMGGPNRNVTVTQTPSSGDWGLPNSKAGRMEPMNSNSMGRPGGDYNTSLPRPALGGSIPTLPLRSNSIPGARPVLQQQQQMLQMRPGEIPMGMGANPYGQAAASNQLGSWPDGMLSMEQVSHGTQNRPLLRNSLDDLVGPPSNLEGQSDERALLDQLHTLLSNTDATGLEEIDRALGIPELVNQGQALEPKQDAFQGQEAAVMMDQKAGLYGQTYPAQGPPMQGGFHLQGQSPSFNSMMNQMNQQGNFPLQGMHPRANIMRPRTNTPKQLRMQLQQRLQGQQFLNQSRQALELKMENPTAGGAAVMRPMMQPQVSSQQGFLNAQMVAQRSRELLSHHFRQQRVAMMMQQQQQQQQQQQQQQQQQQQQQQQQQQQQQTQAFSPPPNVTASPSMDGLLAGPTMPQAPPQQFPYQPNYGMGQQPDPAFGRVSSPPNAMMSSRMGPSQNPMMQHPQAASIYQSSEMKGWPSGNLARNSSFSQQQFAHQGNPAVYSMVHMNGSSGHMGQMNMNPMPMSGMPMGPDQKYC
The test system of assay [2] is transactivating tegument protein VP16 (Human herpesvirus 1), Gal4-VP16 luciferase reporter. In words: repression of VP16-driven luciferase reporter – cell-based, luminescence, high throughput, counter-screen for SRC3 inhibitor project (AID 588794; in the data active = inhibition above about 30%). The following applies: mammalian cells, at 3.6 µM, hits give high values.
Assay [3] concerns the target Nuclear receptor coactivator 1 (Homo sapiens) (UniProt Q15788). Kind of assay: NCOA1 GAL4-fusion reporter inhibition – cell-based, luminescence, quadruplicate, confirmation (AID 588820;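 active = mean inhibition above 46.68%, the untreated control wells mean plus 3 SD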;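 also: 0% = DMSO wells and 100% = gossypol 36 µM treated wells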). Conditions: HEK293 GAL4-SRC1 luciferase reporter, at 3.6 µM, hits give high values.
Assay [4] can be described thus: repression of VP16-driven luciferase reporter – cell-based, luminescence, high throughput, counter-screen for SRC1 inhibitor project (AID 588824; in the data active = inhibition above about 25%). Conditions: cell-based VP16 transactivation luciferase luminescence; at 3.6 µM; hits give high values.
Assay [5] in a line: StAR promoter reporter inhibitors, counter-screen for LRH-1 inverse agonist project, cell-based, luminescence, high throughput (AID 651611; in the data active = inhibition above about 28%). Conditions: StAR promoter luciferase reporter counterscreen, at 3.6 µM, hits give high values.
For assay [6], the target named is Nuclear receptor subfamily 5 group A member 2 (Homo sapiens) (UniProt O00482). In words: NR5A2 activity suppression in reporter cells – cell-based, luminescence, confirmation (AID 651613; in the data active = inhibition above about 42%;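 also: HEK293T cells co-transfected with LRH-1 and StAR promoter luciferase reporter; 0% = vehicle wells and 100% = parental cells lacking receptor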). Conditions: cell-based LRH-1 luciferase reporter, inverse agonism; at 3.6 µM; hits give high values.
Assay [7] concerns the target Steroidogenic factor 1 (Homo sapiens) (UniProt Q13285). Kind of assay: inverse agonism at SF1 nuclear receptor – cell-based, luminescence, high throughput, counter-screen for LRH-1 inverse agonist project (AID 651614; in the data active = inhibition above about 44%;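 also: cells cotransfected with StAR promoter reporter and SF1 expression vector; 0% = vehicle on cells with receptor and 100% = vehicle on cells lacking receptor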). Conditions: cell-based SF1 luciferase reporter, at 3.6 µM, hits give high values.
Assay [8] is described as follows: compounds suppressing VP16-driven luciferase signal – cell-based, luminescence, high throughput, counter-screen for LRH-1 inverse agonist project (AID 651615; in the data active = inhibition above about 33%). Conditions: Gal4-VP16 luciferase reporter cells, at 3.6 µM, hits give high values.
The subject of assay [9] is transactivating tegument protein VP16 (Human herpesvirus 1). In words: compounds suppressing VP16-driven luciferase signal – cell-based, luminescence, single concentration, counter-screen for SRC2 inhibitor project (AID 652007; in the data active = inhibition above about 36%). The following applies: cell-based VP16 transactivation luciferase reporter, at 8.9 µM, hits give high values.
Assay [10] addresses Nuclear receptor coactivator 2 (Homo sapiens) (UniProt Q15596). Kind of assay: inhibition of GAL4-SRC2 driven luciferase expression – cell-based, luminescence, HEK293, triplicate, confirmation (AID 652008;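 active = mean inhibition above 46.5%, the solvent-only control mean plus 3 SD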;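 also: 0% = DMSO-treated cells and 100% = Gossypol at 36 µM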). The following applies: HEK293 GAL4-SRC2 luciferase reporter, at 8.9 µM, hits give high values.

Chain of Steroidogenic factor 1 (Homo sapiens) (Q13285 whole entry, looked up, the tested form may be a part): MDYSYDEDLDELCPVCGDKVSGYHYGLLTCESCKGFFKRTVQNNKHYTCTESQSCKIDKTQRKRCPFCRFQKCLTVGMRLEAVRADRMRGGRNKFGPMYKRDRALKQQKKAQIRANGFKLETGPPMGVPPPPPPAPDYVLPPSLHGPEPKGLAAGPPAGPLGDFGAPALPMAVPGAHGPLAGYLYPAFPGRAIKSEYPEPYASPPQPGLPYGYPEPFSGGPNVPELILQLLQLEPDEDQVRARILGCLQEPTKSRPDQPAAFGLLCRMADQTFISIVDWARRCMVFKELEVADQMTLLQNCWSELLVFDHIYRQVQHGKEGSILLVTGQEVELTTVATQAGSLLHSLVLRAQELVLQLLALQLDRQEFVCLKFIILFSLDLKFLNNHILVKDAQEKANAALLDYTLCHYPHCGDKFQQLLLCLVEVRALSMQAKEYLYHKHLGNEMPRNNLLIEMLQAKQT
Chain of Nuclear receptor coactivator 1 (Homo sapiens) (Q15788 whole entry, looked up, the tested form may be a part): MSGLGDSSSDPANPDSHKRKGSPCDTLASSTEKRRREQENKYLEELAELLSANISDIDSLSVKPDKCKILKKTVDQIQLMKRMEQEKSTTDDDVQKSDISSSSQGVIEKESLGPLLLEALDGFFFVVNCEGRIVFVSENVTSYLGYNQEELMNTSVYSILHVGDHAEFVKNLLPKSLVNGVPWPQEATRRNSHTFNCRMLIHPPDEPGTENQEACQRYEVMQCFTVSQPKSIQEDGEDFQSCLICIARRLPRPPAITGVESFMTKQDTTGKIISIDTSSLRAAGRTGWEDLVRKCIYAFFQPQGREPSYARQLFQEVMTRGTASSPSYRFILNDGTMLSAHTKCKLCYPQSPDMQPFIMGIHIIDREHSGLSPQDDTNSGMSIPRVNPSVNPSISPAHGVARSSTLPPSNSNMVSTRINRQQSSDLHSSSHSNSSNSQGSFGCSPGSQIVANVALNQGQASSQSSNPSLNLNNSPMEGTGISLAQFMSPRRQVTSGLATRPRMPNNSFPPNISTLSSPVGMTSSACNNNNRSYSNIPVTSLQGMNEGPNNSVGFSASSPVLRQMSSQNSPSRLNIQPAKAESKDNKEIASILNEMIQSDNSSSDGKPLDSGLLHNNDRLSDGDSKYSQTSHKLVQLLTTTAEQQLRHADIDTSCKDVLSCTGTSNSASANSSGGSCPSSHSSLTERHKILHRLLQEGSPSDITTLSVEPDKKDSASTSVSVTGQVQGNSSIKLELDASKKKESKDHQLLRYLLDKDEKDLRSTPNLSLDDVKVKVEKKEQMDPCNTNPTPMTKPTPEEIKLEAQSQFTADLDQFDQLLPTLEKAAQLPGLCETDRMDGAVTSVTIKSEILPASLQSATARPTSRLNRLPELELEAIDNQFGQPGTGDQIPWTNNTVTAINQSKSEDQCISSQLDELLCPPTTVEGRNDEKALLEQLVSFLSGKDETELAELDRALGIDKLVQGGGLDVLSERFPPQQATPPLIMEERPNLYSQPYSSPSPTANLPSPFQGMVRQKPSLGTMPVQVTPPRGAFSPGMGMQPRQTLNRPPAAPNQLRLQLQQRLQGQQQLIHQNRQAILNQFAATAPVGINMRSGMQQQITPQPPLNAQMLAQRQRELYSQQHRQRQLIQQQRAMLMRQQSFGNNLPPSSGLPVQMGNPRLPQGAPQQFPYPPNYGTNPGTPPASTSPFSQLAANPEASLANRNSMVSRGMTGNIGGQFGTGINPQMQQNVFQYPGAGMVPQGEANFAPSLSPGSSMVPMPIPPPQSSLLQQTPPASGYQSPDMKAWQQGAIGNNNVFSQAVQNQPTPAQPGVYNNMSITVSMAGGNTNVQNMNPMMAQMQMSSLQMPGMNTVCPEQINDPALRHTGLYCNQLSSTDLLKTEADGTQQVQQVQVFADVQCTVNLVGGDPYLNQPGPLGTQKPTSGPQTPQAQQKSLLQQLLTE
Chain of Nuclear receptor coactivator 2 (Homo sapiens) (Q15596 whole entry, looked up, the tested form may be a part): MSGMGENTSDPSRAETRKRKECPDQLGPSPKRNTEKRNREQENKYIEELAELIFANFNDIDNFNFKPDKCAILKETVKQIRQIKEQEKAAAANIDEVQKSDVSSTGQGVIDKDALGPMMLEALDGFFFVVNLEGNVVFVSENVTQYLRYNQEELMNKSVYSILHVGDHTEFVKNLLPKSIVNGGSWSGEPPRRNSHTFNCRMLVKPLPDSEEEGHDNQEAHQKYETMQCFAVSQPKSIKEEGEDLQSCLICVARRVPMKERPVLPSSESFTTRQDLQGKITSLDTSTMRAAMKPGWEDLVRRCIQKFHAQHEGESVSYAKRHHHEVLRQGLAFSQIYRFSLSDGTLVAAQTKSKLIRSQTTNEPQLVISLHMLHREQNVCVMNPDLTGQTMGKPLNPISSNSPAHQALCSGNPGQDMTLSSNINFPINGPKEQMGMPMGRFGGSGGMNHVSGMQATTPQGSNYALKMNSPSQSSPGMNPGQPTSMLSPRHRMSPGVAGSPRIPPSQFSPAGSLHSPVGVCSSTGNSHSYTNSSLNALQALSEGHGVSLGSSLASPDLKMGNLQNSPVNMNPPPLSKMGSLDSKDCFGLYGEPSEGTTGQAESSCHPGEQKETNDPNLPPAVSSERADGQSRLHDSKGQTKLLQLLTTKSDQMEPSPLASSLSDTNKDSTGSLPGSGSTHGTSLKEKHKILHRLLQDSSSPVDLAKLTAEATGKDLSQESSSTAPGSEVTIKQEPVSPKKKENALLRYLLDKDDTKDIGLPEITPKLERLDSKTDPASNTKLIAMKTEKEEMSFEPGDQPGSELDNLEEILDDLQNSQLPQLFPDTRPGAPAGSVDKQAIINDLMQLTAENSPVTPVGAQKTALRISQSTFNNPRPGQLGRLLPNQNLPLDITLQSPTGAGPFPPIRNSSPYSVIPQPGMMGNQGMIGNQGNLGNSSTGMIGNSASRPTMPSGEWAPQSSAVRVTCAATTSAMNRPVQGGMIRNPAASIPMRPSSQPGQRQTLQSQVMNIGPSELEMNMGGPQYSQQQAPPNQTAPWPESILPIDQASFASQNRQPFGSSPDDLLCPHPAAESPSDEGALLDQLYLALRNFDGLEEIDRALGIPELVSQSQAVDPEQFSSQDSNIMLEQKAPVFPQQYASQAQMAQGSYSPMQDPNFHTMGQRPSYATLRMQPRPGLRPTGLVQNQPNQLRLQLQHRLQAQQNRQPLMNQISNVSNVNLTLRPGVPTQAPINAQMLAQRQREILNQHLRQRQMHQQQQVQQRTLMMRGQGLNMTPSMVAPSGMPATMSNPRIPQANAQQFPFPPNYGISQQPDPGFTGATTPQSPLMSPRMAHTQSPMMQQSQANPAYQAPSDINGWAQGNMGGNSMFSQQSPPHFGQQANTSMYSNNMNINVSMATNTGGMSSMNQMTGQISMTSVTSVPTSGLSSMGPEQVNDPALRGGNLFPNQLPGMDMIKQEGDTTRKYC

As for `CC1=CC2OC3CC4OC(=O)C=CC=CC(C(C)O)OCC(O)C5(C)OC5C(=O)OCC2(CC1O)C4(C)C31CO1` (stereo not drawn), the inhibition was 98.6% (active) in assay [1]; 96.2% (active) in [2]; 96.5% (active) in [3]; 95.1% (active) in assay [4]; 94.8% (active) in assay [5]; 108% (active) in [6]. Moreover, the inhibition in assay [7] is 96.5% (active); in assay [8] it was 96.2% (active); in assay [9], 82.1% (active); in assay [10] it was 73.5% (active).

For `CC(=O)OC1(C)CC(C)C(=O)C(C(O)CC2CC(=O)NC(=O)C2)C1` (stereo not drawn), the inhibition was 98% (active) in assay [1]; 96.7% (active) in [2]; 93.5% (active) in [3]; 95.6% (active) in [4]; 94.8% (active) in assay [5]; 110% (active) in [6]. In addition, the inhibition in [7] is 97.5% (active); in assay [8], 95.8% (active); in assay [9], 80.1% (active); in [10], 71.5% (active).

For the molecule `N#Cc1cn(C2OC(CO)C(O)C2O)c2ncnc(N)c12` (stereo not drawn), the inhibition is 81.4% (active) in assay [1]; 91.3% (active) in assay [2]; -24% in [3]; 89.7% (active) in assay [4]; 82% (active) in [5]; 107% (active) in [6]. The inhibition in assay [7] is 94.1% (active); in assay [8] it was 91% (active); in assay [9], 30.4%; in assay [10], 48.3% (active).

Turning to `CCN1CCN(c2ncnc3ccc(Br)cc23)CC1`, the inhibition in assay [1] is 56.6% (active); in [2], 54.3% (active); in [3], 72.2% (active); in [4] it was 44.9% (active); in assay [9], 2.45%; in assay [10] it was 36.7%.

Turning to `C=C1C(=O)O[C@@H]2C[C@@H](C)[C@@H]3C=CC(=O)[C@@]3(C)[C@@H](O)[C@H]12`, the inhibition in assay [1] was 42.1%; in assay [2], 92.5% (active); in assay [4] it was 91.7% (active); in assay [9] it was 96% (active); in assay [10], 93.7% (active).

As for `NC(=O)c1cn(C2OC(CO)C(O)C2O)c2ncnc(N)c12` (stereo not drawn), the inhibition is 96.2% (active) and 97.7% (active) in assay [1]; 97.7% (active) and 97.3% (active) in assay [2]; 90% (active) and 90.1% (active) in assay [3]; 97.9% (active) and 96% (active) in assay [4]; 94.2% (active) and 95% (active) in assay [5]; 109% (active) and 110% (active) in [6]. For the same molecule, the inhibition is 96.8% (active) and 98% (active) in assay [7]; 95.5% (active) and 97.3% (active) in [8]; 65% (active) and 66.1% (active) in assay [9]; 67.3% (active) and 73.3% (active) in [10].

`CCCCN=C[C@]12CCC(O)CC1(O)CCC1[C@@H]2CC[C@]2(C)[C@H](C3C=CC(=O)O3)CCC12O` (stereo partly drawn): the inhibition in assay [1] was 94% (active); in assay [2], 75.5% (active); in assay [3] it was 42%; in assay [4], 75% (active); in assay [5] it was 97% (active); in assay [6] it was 110% (active). The inhibition in assay [7] is 98.5% (active); in [8], 85.2% (active); in assay [9], 69.6% (active); in assay [10] it was 20.9%.

In the case of `CC1OC(OC2CC(O)C3(CO)C4C(O)CC5(C)C(C6=CC(=O)OC6)CCC5(O)C4CCC3(O)C2)C(O)C(O)C1O` (stereo not drawn), the inhibition in [1] is 97.2% (active); in assay [2], 89.1% (active); in [3], 80.3% (active); in assay [4], 87.2% (active); in assay [6], 109% (active); in [7], 96% (active). The inhibition is 93.5% (active) in assay [8], 70.9% (active) in assay [9] and 54% (active) in assay [10].

As to `CC(=O)OC[C@]12CCC(C)=C[C@H]1O[C@@H]1[C@H](O)[C@@H](OC(C)=O)[C@@]2(C)[C@]12CO2`, the inhibition in assay [1] was 98.8% (active); in assay [2] it was 97.9% (active); in [3], 98% (active); in assay [4], 97.8% (active); in [5], 96% (active); in [6], 109% (active). Further, the inhibition in [7] is 98% (active); in assay [8], 97.1% (active); in assay [9], 78.3% (active); in [10], 73% (active).

On to `O=C(c1ccccc1)C(CN1CCCC1)c1ccccc1` (stereo not drawn), for which the inhibition was 19.4% in assay [1]; 33.5% (active) in assay [2]; 10.9% in assay [3]; 39.2% (active) in [4]; 27% in [9]; 68.3% (active) in assay [10].

Turning to `C[C@@H]1O[C@@H](O[C@@H]2C=C3CCC4C(CC[C@]5(C)[C@@H](c6ccc(=O)oc6)CC[C@]45O)[C@@]3(C)CC2)[C@H](O)[C@H](O)[C@H]1O` (stereo partly drawn), the inhibition in assay [1] was 97.5% (active); in assay [2] it was 90.9% (active); in assay [3], 84.9% (active); in [4] it was 89.9% (active); in assay [5], 97% (active); in assay [6], 110% (active). The inhibition in [7] is 98.9% (active); in [8] it was 96.5% (active); in assay [9], 74.1% (active); in [10], 60.1% (active).

Take `CC12CCC3C(CCC4(O)CC(O)CCC34C=O)C1(O)CCC2C1=CC(=O)OC1` (stereo not drawn): the inhibition in assay [1] is 90% (active); in assay [2], 67.4% (active); in assay [3] it was 14.4%; in assay [4] it was 67.5% (active); in [6], 109% (active); in assay [7] it was 96.2% (active).

In the case of `O=C1CN=C(c2ccc[nH]2)c2cc(Cl)ccc2N1`, the inhibition in [1] was 76% (active); in [2], 57.9% (active); in [3], 53.3% (active); in assay [4] it was 57.5% (active); in assay [9], 30.2%; in [10], 44%.

Take `O=C1NC2C(=CC(O)C(O)C2O)c2cc3c(cc21)OCO3` (stereo not drawn): the inhibition is 97.1% (active) in [1]; 96.6% (active) in assay [2]; 88.5% (active) in assay [3]; 96.3% (active) in assay [4]; 94% (active) in assay [5]; 109% (active) in assay [6]. The inhibition in assay [7] is 96.7% (active); in assay [8], 95.6% (active); in [9], 73.8% (active); in assay [10] it was 76.2% (active).
